Results from PubChem BioAssay (Tox21).
Several values for one entry are separate records, joined by “and”; a condition that tells them apart may be missing. Equal entries are not always repeated. Records with an inconclusive call do not appear. Activity calls are given as the source filed them. Unless noted, calls follow the shape of the dose curve; as a rule, active = well fitted curve in the direction sought with a large enough effect in the repeat runs; inconclusive = weak or mixed curves; inactive = no such curve, though single readings can be large; an effect the other way counts as inactive or inconclusive.

Key:
[1] = qHTS assay to identify small molecule antagonists of the sonic hedgehog signaling (Shh) pathway (AID 1259369; calls by dose curve; also: nearly all actives have a fitted effect of over 45% in size; also: potency is read from the fitted curve at half-maximal effect)
Procedure, shortened: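 Read-out is luminescence from a firefly luciferase gene controlled by the Gli1 response element, in 3T3Gli1-Luc cells pre-incubated 4hr then exposed to compounds and conditioned medium for 24hr.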

[2] = target: Estrogen receptor beta (Homo sapiens) (UniProt Q92731); assay: qHTS assay to identify small molecule agonists of the estrogen receptor beta (ER-beta) signaling pathway (AID 1259377; active = well fitted activation curve with a large enough effect in the signal ratio in the repeat runs, not every such curve was filed as active; the % refers to the signal ratio)
Estrogen receptor beta (Homo sapiens), sequence (Q92731 whole entry, looked up): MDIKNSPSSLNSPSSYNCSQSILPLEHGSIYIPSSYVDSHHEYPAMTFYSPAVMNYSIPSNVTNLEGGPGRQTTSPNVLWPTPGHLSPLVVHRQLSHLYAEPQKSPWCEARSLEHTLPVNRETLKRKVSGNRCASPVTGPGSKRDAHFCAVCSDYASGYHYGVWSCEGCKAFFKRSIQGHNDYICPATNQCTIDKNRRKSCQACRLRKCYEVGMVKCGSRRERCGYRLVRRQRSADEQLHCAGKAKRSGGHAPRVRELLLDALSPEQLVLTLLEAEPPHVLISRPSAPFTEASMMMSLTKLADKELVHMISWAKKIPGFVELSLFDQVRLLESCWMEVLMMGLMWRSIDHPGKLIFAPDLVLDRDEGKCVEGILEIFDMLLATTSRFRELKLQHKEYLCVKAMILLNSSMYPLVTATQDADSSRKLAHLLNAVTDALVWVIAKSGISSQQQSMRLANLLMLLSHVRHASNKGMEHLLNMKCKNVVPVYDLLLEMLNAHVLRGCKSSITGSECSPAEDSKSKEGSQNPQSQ
Procedure, shortened: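 Ratiometric beta-lactamase FRET read-out came after 2 h substrate loading at room temperature. It followed 16 h compound treatment at 37C of GripTite HEK293T cells carrying a UAS-bla reporter, plated in 2% charcoal-stripped FBS medium.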

[3] = target: Estrogen receptor beta (Homo sapiens) (UniProt Q92731); assay: qHTS assay to identify small molecule antagonists of the estrogen receptor beta (ER-beta) signaling pathway (AID 1259378; active = well fitted inhibition curve with a large enough effect in the signal ratio in the repeat runs, not every such curve was filed as active; the % refers to the signal ratio; also: potency is read from the fitted curve at half-maximal effect)
Procedure, shortened: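 ER-beta-UAS-bla HEK293T (GripTite) cells in 2% charcoal-stripped FBS medium were preincubated 6 hr at 37C, dosed with compound, then stimulated with 1 nM E2 (final) for 16 hr; beta-lactamase reporter read by B/G FRET fluorescence after 2 hr substrate loading.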

[4] = qHTS assay to identify small molecule agonists of the androgen receptor (AR) signaling pathway in the presence of an antagonist - cell viability counter screen (AID 1259379); also: nearly all actives have a fitted effect of over 25% in size; also: potency is read from the fitted curve at half-maximal effect
Procedure, shortened: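 Each compound was tested at 15 concentrations on MDA-kb2 cells in the presence of 3.0uM nilutamide. Viability was measured by CellTiter-Fluor fluorescence after a 16 hr incubation at 37C in a CO2-free atmosphere.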

[5] = qHTS assay to identify small molecule agonists of the estrogen receptor beta (ER-beta) signaling pathway - cell viability counter screen (AID 1259380); also: nearly all actives have a fitted effect of over 30% in size; also: potency is read from the fitted curve at half-maximal effect
Procedure, shortened: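 Compounds dissolved in DMSO were pin-transferred onto ER-beta-UAS-bla HEK293T cells that had settled 6 hr, and exposure ran 16 hr at 37C. Following the reporter read, CellTiter-Glo luminescence after 30 min at room temperature indicated cytotoxicity.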

[6] = target: Thyrotropin receptor (Homo sapiens) (UniProt P16473); assay: qHTS assay to identify small molecule antagonists of the thyroid stimulating hormone receptor (TSHR) signaling pathway (AID 1259385; calls by dose curve; also: nearly all actives have a fitted effect of over 20% in size)
Thyrotropin receptor (Homo sapiens), sequence (P16473 whole entry, looked up): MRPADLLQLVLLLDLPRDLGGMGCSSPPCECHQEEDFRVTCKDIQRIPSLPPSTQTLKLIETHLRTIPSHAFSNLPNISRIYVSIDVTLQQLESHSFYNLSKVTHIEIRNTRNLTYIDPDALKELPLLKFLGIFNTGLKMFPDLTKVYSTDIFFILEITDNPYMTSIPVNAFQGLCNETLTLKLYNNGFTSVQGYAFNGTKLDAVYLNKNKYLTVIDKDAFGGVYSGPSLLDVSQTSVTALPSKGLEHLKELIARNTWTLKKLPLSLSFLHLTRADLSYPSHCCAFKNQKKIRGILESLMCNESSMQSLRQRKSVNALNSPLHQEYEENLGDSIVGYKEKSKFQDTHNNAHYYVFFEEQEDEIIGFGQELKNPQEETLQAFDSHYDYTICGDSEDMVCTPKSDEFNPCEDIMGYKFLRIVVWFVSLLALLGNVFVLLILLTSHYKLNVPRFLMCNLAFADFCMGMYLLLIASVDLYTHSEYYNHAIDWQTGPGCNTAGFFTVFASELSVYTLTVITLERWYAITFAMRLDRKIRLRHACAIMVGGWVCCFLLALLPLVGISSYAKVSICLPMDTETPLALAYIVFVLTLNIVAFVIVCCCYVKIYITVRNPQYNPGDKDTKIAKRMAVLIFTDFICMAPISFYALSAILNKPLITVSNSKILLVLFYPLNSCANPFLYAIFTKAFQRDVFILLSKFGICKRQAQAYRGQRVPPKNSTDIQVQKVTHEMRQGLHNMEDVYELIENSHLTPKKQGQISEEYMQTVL
Procedure, shortened: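 TSHR-HEK293 cells were plated and held 18 h at 37C/5% CO2, then given compound plus Ro20-1724 and stimulated with TSH at 1.5 ng/mL final. After 30 min at room temperature, cAMP was detected with cAMP-d2/anti-cAMP-cryptate (1 h) by fluorescence.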

[7] = qHTS assay to identify small molecule agonists of the estrogen receptor alpha (ER-alpha) signaling pathway in the presence of an antagonist - cell viability counter screen (AID 1259386);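 also: cells exposed to compounds for 22 h at 37 °C before the viability read; nearly all actives have a fitted effect of over 30% in size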; also: potency is read from the fitted curve at half-maximal effect
Procedure, shortened: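 Using estrogen-depleted VM7Luc4E2 cells, the 15-concentration compound series was applied together with 10.0nM ICI-182,780 and incubated 22hr at 37C/5% CO2. Cell viability was then scored by CellTiter-Fluor.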

[8] = target: Progesterone receptor (Homo sapiens) (UniProt P06401); assay: qHTS assay to identify small molecule agonists of the progesterone receptor (PR) signaling pathway (AID 1346784; calls by dose curve; also: nearly all actives have a fitted effect of over 30% in size)
Progesterone receptor (Homo sapiens), sequence (P06401 whole entry, looked up): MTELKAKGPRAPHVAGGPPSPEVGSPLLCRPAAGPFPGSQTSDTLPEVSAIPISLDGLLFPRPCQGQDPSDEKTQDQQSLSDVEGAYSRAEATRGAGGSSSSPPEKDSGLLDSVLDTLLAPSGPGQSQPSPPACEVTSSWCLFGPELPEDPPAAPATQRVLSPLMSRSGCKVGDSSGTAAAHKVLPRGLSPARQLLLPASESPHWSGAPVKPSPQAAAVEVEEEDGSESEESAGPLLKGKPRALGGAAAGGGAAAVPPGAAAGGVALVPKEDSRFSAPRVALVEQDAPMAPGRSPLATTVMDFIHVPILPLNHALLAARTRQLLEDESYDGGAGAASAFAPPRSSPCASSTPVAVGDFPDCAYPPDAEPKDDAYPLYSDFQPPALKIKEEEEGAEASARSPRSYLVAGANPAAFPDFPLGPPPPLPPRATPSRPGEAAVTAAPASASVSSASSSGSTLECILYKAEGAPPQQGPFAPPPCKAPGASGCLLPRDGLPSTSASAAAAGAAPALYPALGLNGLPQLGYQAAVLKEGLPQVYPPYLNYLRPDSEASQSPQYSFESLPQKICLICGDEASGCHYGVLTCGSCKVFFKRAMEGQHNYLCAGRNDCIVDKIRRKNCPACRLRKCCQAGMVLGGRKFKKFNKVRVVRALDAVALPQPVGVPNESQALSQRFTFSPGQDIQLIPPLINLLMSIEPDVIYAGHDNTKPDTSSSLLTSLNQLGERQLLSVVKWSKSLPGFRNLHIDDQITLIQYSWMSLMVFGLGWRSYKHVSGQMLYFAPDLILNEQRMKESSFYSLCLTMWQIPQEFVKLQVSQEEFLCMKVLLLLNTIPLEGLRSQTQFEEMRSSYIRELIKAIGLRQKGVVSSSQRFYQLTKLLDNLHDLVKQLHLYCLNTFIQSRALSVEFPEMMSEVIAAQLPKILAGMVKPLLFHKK
Procedure, shortened: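 Agonist qHTS: compounds pinned onto 3,000 PR-UAS-bla HEK 293T cells per well in charcoal-stripped serum medium, 16hr at 37C, then beta-lactamase activity measured by LiveBLAzer FRET fluorescence after 2 hours at room temperature.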

[9] = target: Progesterone receptor (Homo sapiens) (UniProt P06401); assay: qHTS assay to identify small molecule antagonists of the progesterone receptor (PR) signaling pathway (AID 1346795; active = well fitted inhibition curve with a large enough effect in the signal ratio in the repeat runs, not every such curve was filed as active; the % refers to the signal ratio; also: potency is read from the fitted curve at half-maximal effect)
Procedure, shortened: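 Antagonist mode with agonist R5020 at 1 nM final and 16 hr incubation at 37C. Reporter was beta-lactamase driven by UAS in HEK293T (PR-UAS-bla), 2% charcoal-stripped serum; signal from LiveBLAzer FRET substrate, 2 hr at room temperature.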

[10] = qHTS assay to identify small molecule antagonists of the progesterone receptor (PR) signaling pathway - cell viability counter screen (AID 1346798); also: series mostly up to about 92 µM; nearly all actives have a fitted effect of over 50% in size
Procedure, shortened: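 Cytotoxicity read as CellTiter-Glo luminescence (30 min, room temperature) in the same wells as the beta-lactamase readout. HEK293T PR-UAS-bla cells in charcoal-stripped 2% FBS received compound and R5020, then 16 h at 37C, 5% CO2.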

[11] = qHTS assay to identify small molecule agonists of the progesterone receptor (PR) signaling pathway - cell viability counter screen (AID 1346799; calls by dose curve; also: nearly all actives have a fitted effect of over 45% in size)
Procedure, shortened: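 Cytotoxicity measured by CellTiter-Glo luminescence (30 min, RT) in the same wells as the PR beta-lactamase agonist read. Those HEK293T cells had 16 h compound treatment at 37 C in 2% charcoal-stripped FBS medium.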

[12] = qHTS assay to identify small molecule antagonists of the TGF-beta/Smad signaling pathway - cell viability counter screen (AID 1346824); also: nearly all actives have a fitted effect of over 50% in size
Procedure, shortened: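 SBE-bla HEK 293T cells were plated overnight at 37 C, then given compounds in DMSO plus TGF-beta1 (added as 0.25 ng/mL solution) for 5 hr. After the bla read, CellTiter-Glo was added to the same wells and luminescence read after 30 min at room temperature.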

[13] = qHTS assay to identify small molecule agonists of the TGF-beta/Smad signaling pathway - cell viability counter screen (AID 1346829); also: top concentration of the series differs between compounds; nearly all actives have a fitted effect of over 45% in size
Procedure, shortened: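 Here the cytotoxicity of library compounds is measured in SBE-bla HEK 293T cells treated for 5 hr, using CellTiter-Glo added to wells already read for the beta-lactamase reporter.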

[14] = qHTS assay to identify small molecule agonists of the TGF-beta/Smad signaling pathway (AID 1346859; active = well fitted activation curve with a large enough effect in the signal ratio in the repeat runs, not every such curve was filed as active; the % refers to the signal ratio; also: series mostly up to about 77 µM)
Procedure, shortened: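 Fluorescence (ex 405 nm; em 460 and 530 nm) was read 2 h after LiveBLAzer FRET substrate at RT. The preceding compound treatment of overnight-plated SBE-bla HEK293T cells lasted 5 h at 37 C.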

[15] = qHTS assay to identify small molecule antagonists of the estrogen receptor beta (ER-beta) signaling pathway - cell viability counter screen (AID 1259382); also: series mostly up to about 92 µM; nearly all actives have a fitted effect of over 55% in size
Procedure, shortened: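 CellTiter-Glo ATP luminescence measured after the LiveBLAzer read in the same wells; ER-beta-UAS-bla HEK293T cells, 16 hr compound treatment with 1nM 17-beta-estradiol agonist at 37C, 5% CO2.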

[16] = target: Estrogen receptor (Homo sapiens) (UniProt P03372); assay: qHTS assay to identify small molecule agonists of the estrogen receptor alpha (ER-alpha) signaling pathway in the presence of an antagonist (AID 1259383; calls by dose curve; also: top concentration of the series differs between compounds; nearly all actives have a fitted effect of over 15% in size)
Estrogen receptor (Homo sapiens), sequence (P03372 whole entry, looked up): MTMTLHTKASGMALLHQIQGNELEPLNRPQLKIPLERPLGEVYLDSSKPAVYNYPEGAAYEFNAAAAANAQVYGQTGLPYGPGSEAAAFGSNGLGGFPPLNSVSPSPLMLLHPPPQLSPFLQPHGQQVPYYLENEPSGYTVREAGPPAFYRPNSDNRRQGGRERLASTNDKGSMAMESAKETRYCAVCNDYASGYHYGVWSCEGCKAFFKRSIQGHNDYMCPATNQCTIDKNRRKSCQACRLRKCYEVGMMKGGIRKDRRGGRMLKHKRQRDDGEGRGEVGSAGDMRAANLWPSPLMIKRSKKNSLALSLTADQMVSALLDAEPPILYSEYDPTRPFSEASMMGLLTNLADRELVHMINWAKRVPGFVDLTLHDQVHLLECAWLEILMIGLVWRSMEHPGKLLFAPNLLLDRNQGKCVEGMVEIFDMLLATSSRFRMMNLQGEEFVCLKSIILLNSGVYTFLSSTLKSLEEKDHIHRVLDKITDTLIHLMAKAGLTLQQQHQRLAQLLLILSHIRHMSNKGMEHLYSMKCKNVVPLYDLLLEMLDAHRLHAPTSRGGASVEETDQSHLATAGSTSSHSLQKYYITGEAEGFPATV
Procedure, shortened: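 Luminescent ERE-luciferase reporter, VM7Luc4E2 cells (endogenous ER-alpha); 10.0nM ICI-182,780 final; 15-point compound titration; 22hr at 37C; ONE-Glo, 30min RT.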

[17] = target: Thyrotropin-releasing hormone receptor (Homo sapiens) (UniProt P34981); assay: qHTS assay to identify small molecule antagonists of the thyrotropin-releasing hormone receptor (TRHR) signaling pathway (AID 1346877; active = well fitted inhibition curve with a large enough effect in the repeat runs, not every such curve was filed as active; also: series mostly up to about 51 µM)
Thyrotropin-releasing hormone receptor (Homo sapiens), sequence (P34981 whole entry, looked up): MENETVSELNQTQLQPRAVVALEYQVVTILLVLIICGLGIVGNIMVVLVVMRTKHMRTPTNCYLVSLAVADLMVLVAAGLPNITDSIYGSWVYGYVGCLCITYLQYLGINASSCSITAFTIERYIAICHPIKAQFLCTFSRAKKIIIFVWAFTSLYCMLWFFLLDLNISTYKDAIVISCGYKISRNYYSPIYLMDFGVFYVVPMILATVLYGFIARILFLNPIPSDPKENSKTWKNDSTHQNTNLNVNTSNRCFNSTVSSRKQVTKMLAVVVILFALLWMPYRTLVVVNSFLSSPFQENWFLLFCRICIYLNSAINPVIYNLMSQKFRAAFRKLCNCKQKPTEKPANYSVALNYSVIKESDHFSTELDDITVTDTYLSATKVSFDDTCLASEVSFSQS
Procedure, shortened: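 Calcium signal in dye-loaded TRHR/HEK293 cells; compounds added 5 min before TRH (1 nM final); fluorescence monitored 3 min at 1 s steps.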

[18] = qHTS assay to identify small molecule agonists or antagonists of the thyroid stimulating hormone receptor (TSHR) signaling pathway - wild type cell line counter screen (AID 1259384; calls by dose curve)
Procedure, shortened: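 Wild-type HEK293 cells were plated 18 h at 37 C/5% CO2, pin-dosed with compound plus Ro20-1724 medium, held 30 min at room temperature, then given cAMP-d2 and anti-cAMP-cryptate; fluorescence was read after 1 h. Fifteen concentrations, triplicate.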

[19] = target: Thyrotropin-releasing hormone receptor (Homo sapiens) (UniProt P34981); assay: qHTS assay to identify small molecule agonists of the thyrotropin-releasing hormone receptor (TRHR) signaling pathway (AID 1346891; calls by dose curve; also: series mostly up to about 58 µM)
Procedure, shortened: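 Agonist-mode intracellular calcium readout: kinetic fluorescence over 3 min at 1 s intervals after compound addition to TRHR-HEK293 cells (18 h seeded, 2 h dye-loaded at 37 C). Fifteen concentrations, triplicates.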

Measured: Potency

CC/C(=N\OC/C=C/Cl)C1=C(O)CC(C2CCOCC2)CC1=O (stereo not given)
inactive: [1] | [2] | [3] | [4] | [5] | [6] | [7] | [8] | [9] | [10] | [11] | [12] | [13] | [14]

COC(=O)C(Br)CBr (stereo not given)
inactive: [1] | [2] | [3] | [4] | [5] | [15] | [16] | [7] | [8] | [9] | [11] | [12] | [13] | [14] | [17]

Cn1sc(Cl)cc1=O
inactive: [1] | [2] | [3] | [4] | [5] | [16] | [18] | [6] | [7] | [8] | [9] | [10] | [12] | [13] | [14] | [17] | [19]

c1ccc(CN2CCNCC2)cc1
inactive: [1] | [2] | [3] | [4] | [5] | [6] | [7] | [8] | [9] | [10] | [11] | [12] | [13] | [14]

CO/C=C(/C(=O)OC)c1ccccc1COc1cccc(C(F)(F)F)n1
inactive: [2] | [15] | [16] | [8] | [10] | [12] | [13] | [14] | [17] | [19]
active: [1] 0.544 µM | [3] 3.85 µM | [4] 5.44 µM | [5] 4.85 µM | [7] 8.63 µM

CCOC(=O)CBr
inactive: [1] | [2] | [3] | [4] | [5] | [15] | [18] | [6] | [7] | [8] | [10] | [11] | [12] | [13] | [14] | [17] | [19]

ClCc1ccccc1
inactive: [1] | [2] | [3] | [4] | [15] | [16] | [18] | [6] | [7] | [8] | [9] | [10] | [11] | [12] | [13] | [14]

CCOP(=O)(OCC)Oc1ccc([N+](=O)[O-])cc1
active: [9] 17.4 µM and 17.2 µM
inactive: [1] | [2] | [3] | [4] | [5] | [15] | [6] | [7] | [10] | [11] | [12] | [13] | [14]

O=C(O)CC(Cl)C(=O)O (stereo not given)
inactive: [1] | [2] | [3] | [4] | [5] | [15] | [18] | [6] | [7] | [8] | [9] | [10] | [11] | [12] | [13] | [14] | [17] | [19]
